High-throughput results as filed in PubChem BioAssay.
697 NFkB inh = inhibitors of the PMA/ionomycin-induced NF-kB reporter in 697 B cells; AID 435022; inhibition, % at 4 µM; 697 B-cell NF-kB luciferase reporter, 16 h; actives 0.33% (n = 330,000); in the data active means inhibition above about 35%
Beta apoptosis = blocks beta cell apoptosis; INS-1E cytokine-induced death, ATP luminescence, 48 h; percent of positive-control rescue, neutral wells zero; protection from apoptosis, % (no concentration beside the values); actives 0.8% (n = 300,000); AID 435005;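 active means Every replicate reaches about 75%, or at least half do and their mean reaches it too, limit read from the data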;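 further: 0% = cytokine-treated negative control wells and 100% = positive control rescue; higher means more ATP so stronger rescue from cytokine killing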
Mdm2-MdmX inh = disrupts the human Mdm2-MdmX interaction. O15151+Q00987. SaOS-2 split-luciferase Mdm2/MdmX complementation, luminescence. inhibition, % at 8 µM. actives 3% (n = 330,000). AID 485346;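 active means inhibition of at least 50% at 8 µM in the primary screen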
Jurkat NFkB inh = inhibitors of the PMA/ionomycin-induced NF-kB reporter in Jurkat cells; inhibition, % at 4 µM; actives 0.53% (n = 330,000); AID 435003; PMA/ionomycin-induced NF-kB luciferase reporter, luminescence; in the data active means inhibition above about 50%
Gli-Sufu antag = blocks Gli-Sufu signaling in a luciferase reporter. Sufu-KO-LIGHT fibroblasts, Gli luciferase reporter luminescence. inhibition, % at 5 µM. actives 0.74% (n = 340,000);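 active means inhibition above about 55%, limit read from the data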;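 further: 0% = DMSO-treated cells and 100% = wells with medium but no cells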
Jurkat NFkB conf = inhibitors of the PMA/ionomycin-induced NF-kB reporter in Jurkat cells, retest; shares compounds with Jurkat NFkB inh; Jurkat NF-kB luciferase, 16 h; inhibition, % at 4 µM; actives 27% (n = 2,700); AID 435020;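 active means inhibition reaching about 45% at 4 µM in either replicate, limit read from the data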;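 further: plate controls were PMA/ionomycin stimulated DMSO wells for no effect and unstimulated DMSO wells for full effect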
Numbers without * were called inactive; . = no result shown. Shown are actives, neighbours in structure and some others; about 4% of the full set was active somewhere.

SMILES	697 NFkB inh	Beta apoptosis	Mdm2-MdmX inh	Jurkat NFkB inh	Gli-Sufu antag	Jurkat NFkB conf
COc1ccccc1N(C(=O)c1ccco1)C(C(=O)NC1CCCCC1)c1cc(OC)c(OC)c(OC)c1 (configuration not stated)	9	-2	5	-5	25	.
O=C(/C=C/c1ccccc1)c1c[nH]c2ccccc12	-239	1	-194	-192	-79	-69
CCc1nnc(NC(=O)CSc2nnc3c(n2)[nH]c2ccccc23)s1	10	-1	15	-15	-4	.
CN1CCCN(S(=O)(=O)c2ccc(O)c(C(=O)O)c2)CC1	-23	-5	-13	-50	9	.
CC(C)C[C@@H](CNCC(=O)[C@H](CC(=O)O)NC(=O)c1[nH]cnc1C(=O)N[C@H](CN)CC(C)C)NC(=O)c1nc[nH]c1C(=O)N[C@@H](Cc1ccccc1)C(=O)O	.	.	.	.	-4	.
Oc1ccc2ccccc2c1/C=N/c1nccs1	-3	-15	4	8	-4	.
COc1ccccc1CNC(=O)CS(=O)(=O)Cc1ccccc1	13	-3	25	8	-3	.
O=C(Nc1ccccc1[N+](=O)[O-])C1COc2ccccc2O1 (configuration not stated)	-29	1	-72	-90	.	.
C/C(=N\Nc1ccc(C(=O)O)cc1)c1ccc2c(c1)Nc1ccccc1S2	-6	-25	20	-18	-24	.
O=C(Nc1ccc(S(=O)(=O)N2CCOCC2)cc1)c1cc(-c2ccccc2O)n[nH]1	-6	-4	1	-7	3	.
COc1cc(C(=O)Nc2nc(-c3cc(C)ccc3C)c(C)s2)ccc1OCC(=O)Nc1ccc(F)cc1	-26	.	17	16	19	.
CN1CCN(c2ccccc2NC(=O)c2ccc(-c3ccc(Br)cc3)o2)CC1	-88	35	48	50*	23	12
COc1ccc(CCNc2cc(N3CCN(C(=O)c4ccc(C)cc4)CC3)ccc2[N+](=O)[O-])cc1OC	7	90*	28	75*	.	67*
CCn1c(/C=C/c2c(C)[nH]c3ccccc23)nc2ccccc2c1=O	-89	2	44	27	-18	.
O=S(=O)(Nc1ccncc1)c1ccc(Cl)c(Cl)c1	-12	5	5	-25	1	.
CC(C)CC(=O)N/C(N)=N/c1nc2ccccc2o1	-132	-4	-62	-99	-65	.
Cc1cccc2c1cnn2C(=O)Nc1cc(F)ccc1F	-66	-6	-124	-77	-79	.
COC(=O)c1ccc(COC(=O)c2ccc(CS(=O)(=O)c3ccc(C)cc3)cc2)cc1	1	.	18	-5	6	.
Cc1cccc2c1CCCC2=O	.	.	.	.	-4	.
O=C(CNC(=O)c1ccc(Br)cc1)N/N=C/c1cccnc1	-17	-3	3	13	19	.
COc1ccc(-c2cc(=Nc3ccc(C(=O)O)cc3)c3cc(C)ccc3o2)cc1	-143	3	-216	-178	-102	-116
COc1ccccc1/C=C/C(=O)NCC(=O)N/N=C/c1cc(Br)ccc1OC	13	3	33	-22	0	.
CC(Cc1nnc(N)s1)c1ccccc1 (configuration not stated)	-24	.	12	-1	41	.
Cc1ccc(S(=O)(=O)N2CCN(c3ccc(C(F)(F)F)cc3[N+](=O)[O-])CC2)cc1	-16	.	-2	23	9	.
COc1ccc(-c2c(-c3ccc4c(c3)OCO4)c3ccccc3n2C)cc1	.	.	.	.	-1	.
SMILES	697 NFkB inh	Beta apoptosis	Mdm2-MdmX inh	Jurkat NFkB inh	Gli-Sufu antag	Jurkat NFkB conf
Cc1cccc(N(CC(=O)NC2CCCCC2)C(=O)CCCC(=O)Nc2ccccn2)c1C	7	0	-1	6	-5	.
Cc1cc(C)c(NC(=O)CNC(=O)COC(=O)Cc2ccccc2C)c(C)c1	-17	0	-27	-13	-10	.
Cc1ccc(S(=O)(=O)/N=C2\C=C(Nc3cccc(C(=O)O)c3)C(=O)c3ccccc32)cc1	-61	21	-4	-5	-22	.
O=C1N(CN2CCOCC2)c2ccccc2C12OCC(CCl)O2 (configuration not stated)	7	-2	-17	7	-1	.
Fc1ccc(C2N(c3ccccc3)C(=S)N3CCCN23)cc1 (configuration not stated)	7	.	23	4	5	.
O=C(c1ccc(Br)cc1)c1cc([N+](=O)[O-])ccc1N1CCOCC1	-43	13	48	72*	22	51*
Cc1nn(CC(=O)NC(=O)NC2CCCC(C)C2C)c(=O)c(C#N)c1C (configuration not stated)	2	-1	-10	0	-3	.
COc1ccc(N(S(=O)(=O)c2ccccc2)S(=O)(=O)c2ccccc2)c(N)c1	-1	1	37	51*	-3	4
CCOC(=O)CSc1nc(-c2ccncc2)ccc1C#N	-118	-3	-177	-210	-58	-75
O=C(CSCc1ccccc1Cl)Nc1ccc2c(c1)OCCO2	-32	-1	-63	-162	5	-89
C=CC[C@H](CC(=O)N(CCO)Cc1ccccc1)C(=O)N[C@@H](COC(=O)[C@@H](CC=C)CC(=O)OC(C)(C)C)Cc1c[nH]c2ccccc12	-18	6	49	-6	13	.
COc1ccc(N2CCN(C(=O)c3ccc(CS(=O)(=O)c4ccc(OC)cc4)o3)CC2)cc1	9	-4	13	9	2	.
COc1ccc(-c2nc(-c3ccc(Br)cc3)no2)c(OC)c1	-139	-14	-96	-190	-55	-79
CC(C)CC(=O)Nc1nnc(SCC(=O)NCC2CCCO2)s1 (configuration not stated)	7	-4	-18	1	-9	.
CCCCNc1c(-c2ccc(OC)c(SC3CCCCC3)c2)nc2cnccn12	8	21	35	17	-1	.
COc1ccc(NC(=S)N/C(=N/CS(=O)(=O)c2ccccc2)c2ccccc2)cc1	-211	-9	26	-151	-28	-9
CC[C@]12c3[nH]c4cc(CCC(=O)N(C)C)ccc4c3CCN1C(=O)[C@@H](CC(=O)NC(C)(C)C)C[C@@H]2C(=O)N1CCN(C(=O)c2ccco2)CC1	14	.	23	.	0	.
O=C(/C=C/c1ccccc1)CC(=O)c1ccccc1O	-32	5	-39	-44	-22	.
COc1cc(C(=O)NC(=S)N(C)Cc2ccccc2)cc(OC)c1OC	10	18	8	8	2	.
CCOc1cccc(/C=C/c2ccc3cccc(O)c3n2)c1OC	-162	.	11	-111	14	.
Cc1cccc(-c2noc(-c3ccc(Cl)cc3[N+](=O)[O-])n2)c1	-187	1	-286	-161	-98	-103
Cc1ccc(C)c(S(=O)(=O)N2CCCCC2CCNC(=O)C(=O)NCc2cccnc2)c1 (configuration not stated)	2	-2	10	20	4	.
COC(=O)c1ccc(NC(=O)c2cccnc2)cc1	-37	110*	-10	4	-20	.
COc1ccc(S(=O)(=O)N2CCOC2CNC(=O)C(=O)NCCN2CCOCC2)cc1OC (configuration not stated)	3	-2	42	-1	-5	.
CSc1nccc(N/N=C/c2ccccc2)n1	-136	-7	-126	-160	-57	-67
Cc1ccc2nc(NC(=O)c3ccc4c(c3)OCO4)sc2c1	-230	.	-119	-152	-101	-135
